# High-throughput results as filed in PubChem BioAssay.
# This is one part of a sample in which hits are shown more often than they occur.
# Tgondii IFNg – T. gondii growth inhibition with IFN-gamma, primary screen, cell-based; Toxoplasma gondii growth in IFN-gamma-treated host cells; stronger effect = lower value; activity change, negative = inhibition, % (concentration not given with the values); 69,000 compounds, 3.8% hits; in the data active = activity change below about -70%, passing the limit was not always enough;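 also: host cells are HeLa cells infected with Toxoplasma gondii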
# An asterisk follows results filed as active; i = inactive.
SMILES,Tgondii IFNg
Fc1ccccc1N1CCC2(CC1)CC(Oc1cccnc1)CO2 (centres undefined),-0.2
CCn1cc(C(CNC(=O)Nc2cccc(SC)c2)c2cccnc2)c2ccccc21 (centres undefined),-110.7*
CCc1ccc(CNC(=O)c2c(O)c3cccnc3n(-c3cccc(F)c3)c2=O)cc1,39.3
Cc1cnn(Cc2nc(-c3ccc(NC(=O)c4cc(F)ccc4Cl)cc3)oc2C)c1,-88.9*
COc1cccc(CNC(=O)c2c(O)c3ccccc3n(-c3ccccc3)c2=O)c1,-5.0
COc1ccccc1-c1nnc(CC(=O)O)o1,-24.2
CCOc1ccc(CNC(=O)Cn2ncc3c(N4CCCCCC4)ncnc32)cc1OCC,76.3
CNCC[C@H](Oc1cccc2ccccc12)c1cccs1,19.0
Cc1nc2n(Cc3ccccc3)c3ccccc3n2c1C(=S)Nc1ccccc1,-113.8*
COc1ccccc1NC(=O)Cn1c(C)nc2ccc(NC(=O)c3ccco3)cc2c1=O,-1.8
O=C(Nc1ccc(F)cc1)N1CCCn2nnc(CN3CCCCC3)c2C1,11.7
O=C(CSc1ccc(-c2ccc3c(c2)OCCO3)nn1)Nc1nccs1,133.6
O=C1c2ccccc2O[C@@H](c2ccccc2)[C@@H]1O,170.7
CC(C)C1CN(C(=O)c2cc3ccccc3[nH]c2=O)CCCN1CC1CC1 (centres undefined),-1.9
Cc1cc(CSc2nc3ccccc3o2)c(C)cc1CSc1nc2ccccc2o1,-2.6
COCCN1Cc2ccccc2C2(CCN(C(=O)c3cnc[nH]3)CC2)C1,25.0
CCc1nc(SCC(=O)Nc2c(C)cccc2C)c2oc3ccccc3c2n1,57.3
O=C(Cn1cccnc1=O)N1C[C@@H](c2cccc(F)c2)[C@@H]2NCCCCC[C@H]21,-4.8
CN(C)CC1(O)CCCN(S(=O)(=O)N(C)Cc2ccccc2)CC1 (centres undefined),-77.9*
CCOC1C2CCC1N(C(=O)CS(C)(=O)=O)CCO2 (centres undefined),21.2
O=C(Cc1ccc(Cl)cc1)N1CC2(CCN(Cc3ccc(C(F)(F)F)cc3)CC2)C1,-79.6*
CC1CCN(S(=O)(=O)c2ccc3c(c2)CCC(=O)N3CC(=O)Nc2ccc(C(C)C)cc2)CC1,-72.9*
COc1ccccc1/C=C/CN1CCN(C)C(C(=O)O)C1 (centres undefined),5.0
O=C(Cn1ncc2c(N3CCOCC3)ncnc21)NCc1ccccc1Cl,74.3
COc1ccc(CN2CCCN(Cc3ccc(OC)cc3)C2c2cccc(Cl)c2)cc1,-31.4
SMILES,Tgondii IFNg
Nc1nc(=O)n([C@H]2C[C@H](O)[C@@H](CO)O2)cc1F,-88.7*
COc1ccccc1-c1nc(Cn2ccn3nc(-c4cccs4)cc3c2=O)c(C)o1,51.3
O=C(NC(=O)c1ccccc1O)c1ccoc1,-84.2*
O=c1c2c3c(sc2n2nnnc2n1-c1ccccc1)CCCC3,16.8
COc1ccc(Nc2cc(-n3nc(C)cc3C)nc(-c3ccccc3)n2)cc1,-50.2
CN1CCN(CC#N)C(=O)C12CCN(C1CCOC1)CC2 (centres undefined),35.4
COc1ccc(N2C(=O)C3C(C2=O)N2CCCN2C3c2ccccc2OC)cc1 (centres undefined),16.3
CN(C)C(=O)CN1CCO[C@H]2CN(C(=O)c3cnccn3)C[C@@H]21,53.0
COc1ccc(S(=O)(=O)N2CCc3nc(-c4ccc(C)cc4)sc3C2)cc1OC,16.5
Cc1cccn2cc(-c3ccc(NC(=O)CNC(=O)c4ccccc4)cc3)nc12,60.5
COc1ccc(CCN(C)CCCOc2ccc(S(=O)(=O)c3c(C(C)C)c4ccccc4n3C)cc2)cc1OC,-73.0*
COc1ccc(S(=O)(=O)Nc2ccc3c(c2)C(=O)N([C@@H](C)CO)C[C@H](C)[C@H](CN(C)S(=O)(=O)c2ccc(Cl)cc2)OCCCC[C@@H](C)O3)cc1,-112.3*
COc1ccc(CC(=O)NCCc2csc(-c3cccc(F)c3)n2)cc1OC,58.5
O=c1[nH]c2ccc(NCC#Cc3ccccc3)cc2[nH]1,-83.5*
CC(=O)C(C)(C)OC(=O)NCc1cccs1,31.6
Cc1cccc(-c2nc(Cn3nnc(C(=O)NCc4cccc(Br)c4)c3C)c(C)o2)c1,-98.0*
COc1ccc(-c2cnc(N)cn2)cc1Cl,-87.7*
COC(=O)c1[nH]ncc1CN1CCN(Cc2cccc(F)c2)CC1,0.0
COc1ccc(C(=O)N2CCC3(CN(C)C(=O)O3)C2)cc1O (centres undefined),-2.7
COc1ccccc1N1CCN(C2CCCN(c3ccc(C(C)=O)cn3)C2)CC1 (centres undefined),-3.9
Cc1ccc(C(=O)N2CCCCC2CCn2ccnc2)cc1NC(=O)C1CC1 (centres undefined),-0.8
COc1ccccc1-c1nc(CN(C)S(=O)(=O)c2ccc(C)c(C)c2)c(C)o1,-43.7
CCOC(=O)c1cc(C)nc2c1c(=O)n(Cc1nc(-c3ccccc3Cl)oc1C)c(=O)n2C,-23.7
CC1(C)Cc2ccccc2/C(=C/C(=S)Nc2ccccc2)N1,-13.6
COc1ccccc1N1CCN(C(=O)c2cc3cccnc3n(Cc3ccccc3F)c2=O)CC1,22.6
SMILES,Tgondii IFNg
CC1CCc2cc(F)ccc2N1C(=O)c1cc2cccnc2n(Cc2ccccc2F)c1=O (centres undefined),-28.1
COc1ccc(CC(=O)N2CCC3(CC2)NC(=O)c2ccccc2N3C)cc1OC,-9.4
O=C(c1ccno1)N1CCC2(CC1)CCN(Cc1cccc(F)c1)C2=O,-4.0
CC(C)(CO)c1cc2cc(NC(=O)C3(c4ccc5c(c4)OC(F)(F)O5)CC3)c(F)cc2n1C[C@@H](O)CO,1.6
COc1cccc(CNC(=O)c2cc3c(s2)CCN3C(=O)c2ccccc2)c1,-100.0*
Cc1cc(-c2cnc(N3CCCC3)nc2C2CCN(C(=O)c3n[nH]c4c3CCC4)CC2)on1,-82.3*
CN(C)CC(=O)N1CCOCC1c1nccc(N2CCOCC2)n1 (centres undefined),3.0
Nc1cccc(C(=O)O)c1,2.7
CCNC(=O)c1c2c(N3CCN(C)CC3)ncnc2n2ccccc12,35.1
O=C(CC1CCN(c2ncccn2)CC1)Nc1nccs1,27.4
CCC(=O)Nc1ccc2c(c1)OC[C@H](C)N(Cc1ccccc1)C[C@@H](C)[C@@H](OC)CN(C)C2=O,210.7
O=C(Cn1ncc2c(N3CCCC3)ncnc21)NCc1ccc(F)cc1,-61.3
CCOC(=O)c1ccc(NC(=O)N2CCC3(CC2)c2cccn2-c2ccc(C)cc2N3CC)cc1,-45.6
